In PubChem BioAssay (EPA / NIEHS):
The source made the active and inactive calls. Rule for the calls: active = hit-call score of the fitted dose curve at least 0.9, where 1 is the maximum; inactive = score below 0.9.

Tests used:
Details in all cases: mRNA level, 48 h; actives raise or lower the signal
CYP2C9 (gene 1559) = test: LTEA_HepaRG_CYP2C9: Life Technologies and Expression Analysis (LTEA) Assay for CYP2C9 using HepaRG (AID 2283484)
Outline: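 HepaRG, 48 h dosing, 8-pt half-log series, top 100 uM, 0.5% DMSO vehicle. Read-out: CYP2C9 transcript by TaqMan qRT-PCR, housekeeping-normalized (ACTB/GAPDH/POLR2A). Gain or loss fitted vs DMSO baseline.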

CYP2E1 (gene 1571) = test: LTEA_HepaRG_CYP2E1: Life Technologies and Expression Analysis (LTEA) Assay for CYP2E1 using HepaRG (AID 2283485)
Outline: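 Assay uses 48 h exposure of HepaRG hepatic cells, eight concentrations to 100 uM. Expression of CYP2E1 is quantified by TaqMan qRT-PCR with ACTB, GAPDH and POLR2A normalization; curves fitted in both directions relative to vehicle.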

CYP4A11 (gene 1579) = test: LTEA_HepaRG_CYP4A11: Life Technologies and Expression Analysis (LTEA) Assay for CYP4A11 using HepaRG (AID 2283486)
Outline: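 Differentiated HepaRG cells, serum-free induction medium, exposed 48 h in duplicate to 8-point half-log series from 100 uM in 0.5% DMSO. CYP4A11 mRNA measured by qRT-PCR, normalized to ACTB, GAPDH, POLR2A; bidirectional fit versus DMSO.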

[1] = read-out: Cytochrome P450 3A4 (Homo sapiens) (UniProt P08684); test: LTEA_HepaRG_CYP3A4: Life Technologies and Expression Analysis (LTEA) Assay for CYP3A4 using HepaRG (AID 2283487)
Outline: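 Differentiated HepaRG cells in serum-free induction medium exposed in duplicate for 48 h to 8 half-log concentrations up to 100 uM in 0.5% DMSO. CYP3A4 mRNA measured by qRT-PCR normalized to ACTB, GAPDH and POLR2A; bidirectional fit versus DMSO.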

[2] = read-out: Pro-epidermal growth factor (Homo sapiens) (UniProt P01133); test: LTEA_HepaRG_EGF: Life Technologies and Expression Analysis (LTEA) Assay for Epidermal growth factor (EGF) using HepaRG (AID 2283489)
Outline: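 Differentiated human HepaRG cells, plated 48 h then switched to serum-free induction medium, were exposed for 48 h to test chemicals (8-point half-log series, top 100 uM, 0.5% DMSO). EGF mRNA was quantified by qRT-PCR, normalized to ACTB, GAPDH, POLR2A.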

[3] = read-out: Early growth response protein 1 (EGR1) transcription factor, EGR1 (gene 1958); test: LTEA_HepaRG_EGR1: Life Technologies and Expression Analysis (LTEA) Assay for Early growth response protein 1 (EGR1) transcription factor using HepaRG (AID 2283490)
Outline: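 HepaRG, 48 h exposure, 8-pt half-log series from 100 uM, 0.5% DMSO vehicle; EGR1 transcript by TaqMan qRT-PCR (Fluidigm array), housekeeping-normalized; bidirectional fit relative to DMSO baseline.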

[4] = read-out: Ezrin (EZR), EZR (gene 7430); test: LTEA_HepaRG_EZR: Life Technologies and Expression Analysis (LTEA) Assay for Ezrin (EZR) using HepaRG (AID 2283491)
Outline: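 Differentiated human HepaRG cells, 48 h after plating, were exposed in serum-free induction medium for 48 hours to eight half-log concentrations up to 100 uM in 0.5% DMSO. EZR mRNA was measured by TaqMan qRT-PCR, normalized to ACTB, GAPDH and POLR2A, and fitted bidirectionally against DMSO.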

CYP3A5 (gene 1577) = test: LTEA_HepaRG_CYP3A5: Life Technologies and Expression Analysis (LTEA) Assay for CYP3A5 using HepaRG (AID 2283493)
Outline: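 Readout was CYP3A5 mRNA by qRT-PCR. HepaRG cultures were exposed for 48 h in serum-free induction medium to chemicals at up to 100 uM, and responses were fitted in both directions relative to DMSO vehicle.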

[5] = read-out: Fatty Acid-Binding Protein 1 (FABP1), FABP1 (gene 2168); test: LTEA_HepaRG_FABP1: Life Technologies and Expression Analysis (LTEA) Assay for Fatty Acid-Binding Protein 1 (FABP1) using HepaRG (AID 2283494)
Outline: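 qRT-PCR readout of FABP1 transcript (normalized to three housekeeping genes) after 48 h chemical exposure of HepaRG cells; eight concentrations, half-log steps, max 100 uM, 0.5% DMSO vehicle; gain or loss fitted relative to DMSO baseline.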

[6] = read-out: Cytochrome P450 4A22 (Homo sapiens) (UniProt Q5TCH4); test: LTEA_HepaRG_CYP4A22: Life Technologies and Expression Analysis (LTEA) Assay for Cytochrome P450 4A22 (CYP4A22) using HepaRG (AID 2283495)
Outline: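 qRT-PCR of CYP4A22 mRNA (Fluidigm TaqMan, normalized to three housekeeping genes) after 48 h chemical exposure of HepaRG cells; 8-point half-log series, top 100 uM, 0.5% DMSO vehicle. Bidirectional curve fitting vs DMSO baseline.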

[7] = read-out: Cytochrome P450 7A1 (Homo sapiens) (UniProt P22680); test: LTEA_HepaRG_CYP7A1: Life Technologies and Expression Analysis (LTEA) Assay for Cytochrome P450 7A1 (CYP7A1) using HepaRG (AID 2283496)
Outline: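 Using 0.5% DMSO as vehicle and baseline, chemicals were tested in duplicate over an 8-point range from 100 uM on HepaRG cells for 48 h; qRT-PCR signals were normalised to ACTB, GAPDH and POLR2A.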

[8] = read-out: Glutathione S-Transferase (GSTA2), GSTA2 (gene 2939); test: LTEA_HepaRG_GSTA2: Life Technologies and Expression Analysis (LTEA) Assay for Glutathione S-Transferase (GSTA2) using HepaRG (AID 2283497)
Outline: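 qRT-PCR readout of GSTA2 transcript, normalized to three housekeeping genes, fitted bidirectionally against 0.5% DMSO baseline. Differentiated HepaRG cells received compound for 48 h at 8 concentrations (top 100 uM, half-log steps).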

[9] = read-out: Glutamate-cysteine ligase catalytic (GCLC), GCLC (gene 2729); test: LTEA_HepaRG_GCLC: Life Technologies and Expression Analysis (LTEA) Assay for Glutamate-cysteine ligase catalytic (GCLC) using HepaRG (AID 2283498)
Outline: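 HepaRG, 48 h exposure, 8-pt half-log series from 100 uM, 0.5% DMSO vehicle; TaqMan qRT-PCR for GCLC mRNA, housekeeping-normalized; bidirectional curve fit vs DMSO baseline.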

[10] = read-out: growth arrest and DNA damage 45 (GADD45G), GADD45G (gene 10912); test: LTEA_HepaRG_GADD45G: Life Technologies and Expression Analysis (LTEA) Assay for growth arrest and DNA damage 45 (GADD45G) using HepaRG (AID 2283499)
Outline: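 Differentiated human HepaRG cells in serum-free induction medium were exposed for 48 h to 8 half-log concentrations up to 100 uM in 0.5% DMSO, in duplicate. GADD45G mRNA was measured by TaqMan qRT-PCR, normalised to ACTB, GAPDH and POLR2A, and fitted bidirectionally against DMSO.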

[11] = read-out: Glutamate-cysteine ligase regulatory (GCLM), GCLM (gene 2730); test: LTEA_HepaRG_GCLM: Life Technologies and Expression Analysis (LTEA) Assay for Glutamate-cysteine ligase regulatory (GCLM) using HepaRG (AID 2283500)
Outline: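 In this multiplexed HepaRG gene-expression assay, GCLM mRNA change after 48 h treatment (8 concentrations, max 100 uM) was scored against DMSO by bidirectional curve fitting.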

[12] = read-out: Glutathione S-transferase M3 (GSTM3), GSTM3 (gene 2947); test: LTEA_HepaRG_GSTM3: Life Technologies and Expression Analysis (LTEA) Assay for Glutathione S-transferase M3 (GSTM3) using HepaRG (AID 2283501)
Outline: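 Differentiated HepaRG cells in serum-free induction medium were exposed in duplicate for 48 h to 8 half-log concentrations up to 100 uM in 0.5% DMSO. GSTM3 mRNA was measured by TaqMan qRT-PCR, normalized to ACTB/GAPDH/POLR2A, and fitted bidirectionally versus DMSO.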

[13] = read-out: Heat shock 70 kDa protein 1 (HSPA1A), gene 3303; test: LTEA_HepaRG_HSPA1A: Life Technologies and Expression Analysis (LTEA) Assay for Heat shock 70 kDa protein 1 (HSPA1A) using HepaRG (AID 2283502)
Outline: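 An oxidative-stress marker readout: HepaRG cells treated 48 h in duplicate with an eight-point series (highest 100 uM) had HSPA1A mRNA quantified by TaqMan qRT-PCR. Activity was fitted in both directions using 0.5% DMSO as baseline.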

[14] = read-out: Hypoxia-inducible factor 1-alpha (Homo sapiens) (UniProt Q16665); test: LTEA_HepaRG_HIF1A: Life Technologies and Expression Analysis (LTEA) Assay for Hypoxia-inducible factor 1 (HIF1A) Trancription factor using HepaRG (AID 2283503);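 note: HIF1A transcript by TaqMan qRT-PCR normalized to ACTB GAPDH and POLR2A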
Outline: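 Gain- or loss-of-signal HIF1A mRNA changes are fitted against a DMSO baseline. HepaRG cultures receive eight concentrations, highest 100 uM, for 48 h in serum-free induction medium with 0.5% DMSO.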

[15] = read-out: Cytochrome P450 3A7 (Homo sapiens) (UniProt P24462); test: LTEA_HepaRG_CYP3A7: Life Technologies and Expression Analysis (LTEA) Assay for CYP3A7 using HepaRG (AID 2283492)
Outline: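 HepaRG cells plated 48 h, then dosed in serum-free induction medium for 48 h at 8 concentrations (top 100 uM, half-log steps, 0.5% DMSO). CYP3A7 mRNA by qRT-PCR, normalised to ACTB/GAPDH/POLR2A; bidirectional fit versus DMSO.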

[16] = read-out: DNA damage-inducible transcript 3 (DDIT3), DDIT3 (gene 1649); test: LTEA_HepaRG_DDIT3: Life Technologies and Expression Analysis (LTEA) Assay for DNA damage-inducible transcript 3 (DDIT3) using HepaRG (AID 2283488)
Outline: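 Eight-point concentration-response (100 uM highest, half-log dilutions) in HepaRG, 48 h, duplicate wells. Endpoint: qRT-PCR mRNA, normalized (ACTB, GAPDH, POLR2A), bidirectional fitting with DMSO as baseline.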

Measured: AC50

Sequence of Cytochrome P450 3A4 (Homo sapiens) (P08684 whole entry, looked up): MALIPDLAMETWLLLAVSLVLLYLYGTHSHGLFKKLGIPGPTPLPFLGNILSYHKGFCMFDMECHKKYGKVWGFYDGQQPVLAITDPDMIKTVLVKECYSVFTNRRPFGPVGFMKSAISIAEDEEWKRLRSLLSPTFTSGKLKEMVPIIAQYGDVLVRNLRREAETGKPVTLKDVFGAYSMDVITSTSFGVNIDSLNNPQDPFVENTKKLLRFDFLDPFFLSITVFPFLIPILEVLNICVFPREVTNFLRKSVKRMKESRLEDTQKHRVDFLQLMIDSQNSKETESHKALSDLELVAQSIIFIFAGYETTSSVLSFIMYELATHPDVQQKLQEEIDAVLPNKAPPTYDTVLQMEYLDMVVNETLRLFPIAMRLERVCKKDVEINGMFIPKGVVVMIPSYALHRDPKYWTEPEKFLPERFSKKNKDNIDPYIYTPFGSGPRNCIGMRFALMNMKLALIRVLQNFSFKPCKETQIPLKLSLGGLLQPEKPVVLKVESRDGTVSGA
Sequence of Hypoxia-inducible factor 1-alpha (Homo sapiens) (Q16665 whole entry, looked up): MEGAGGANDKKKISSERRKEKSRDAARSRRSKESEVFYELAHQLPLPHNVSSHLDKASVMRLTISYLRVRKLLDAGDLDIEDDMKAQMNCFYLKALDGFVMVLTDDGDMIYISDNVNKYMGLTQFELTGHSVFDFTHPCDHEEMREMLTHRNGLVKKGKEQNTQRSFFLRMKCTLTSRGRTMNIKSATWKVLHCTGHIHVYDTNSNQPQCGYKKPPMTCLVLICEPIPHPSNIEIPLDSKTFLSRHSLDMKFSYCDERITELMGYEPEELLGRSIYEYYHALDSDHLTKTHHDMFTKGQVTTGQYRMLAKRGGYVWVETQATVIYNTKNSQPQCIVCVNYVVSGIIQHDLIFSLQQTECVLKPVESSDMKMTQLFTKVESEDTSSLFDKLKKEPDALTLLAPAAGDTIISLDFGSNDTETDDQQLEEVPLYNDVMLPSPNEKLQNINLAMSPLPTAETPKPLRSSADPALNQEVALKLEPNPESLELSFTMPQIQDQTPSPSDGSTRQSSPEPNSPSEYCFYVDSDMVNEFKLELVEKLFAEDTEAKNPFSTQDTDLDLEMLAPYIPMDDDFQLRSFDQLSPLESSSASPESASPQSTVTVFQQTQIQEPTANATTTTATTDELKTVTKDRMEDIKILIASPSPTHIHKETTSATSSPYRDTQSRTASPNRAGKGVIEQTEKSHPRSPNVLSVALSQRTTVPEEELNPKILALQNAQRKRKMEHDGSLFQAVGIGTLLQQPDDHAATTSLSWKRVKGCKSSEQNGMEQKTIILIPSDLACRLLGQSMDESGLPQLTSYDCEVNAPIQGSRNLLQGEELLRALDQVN
Sequence of Cytochrome P450 3A7 (Homo sapiens) (P24462 whole entry, looked up): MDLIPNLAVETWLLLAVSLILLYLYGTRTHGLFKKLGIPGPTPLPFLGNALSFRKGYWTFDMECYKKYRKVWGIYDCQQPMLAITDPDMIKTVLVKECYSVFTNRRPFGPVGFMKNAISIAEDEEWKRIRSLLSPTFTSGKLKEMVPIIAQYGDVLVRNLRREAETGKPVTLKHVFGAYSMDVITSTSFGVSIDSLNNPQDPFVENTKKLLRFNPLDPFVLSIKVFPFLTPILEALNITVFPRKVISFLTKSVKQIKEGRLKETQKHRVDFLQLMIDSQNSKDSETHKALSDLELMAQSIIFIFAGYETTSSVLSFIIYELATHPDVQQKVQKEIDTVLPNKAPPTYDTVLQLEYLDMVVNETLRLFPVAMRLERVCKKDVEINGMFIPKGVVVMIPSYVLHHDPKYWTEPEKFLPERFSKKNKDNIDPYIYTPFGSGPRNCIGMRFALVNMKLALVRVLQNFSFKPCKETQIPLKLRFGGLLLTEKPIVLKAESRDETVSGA

C=CCc1ccc(OC)c(OC)c1
inactive: CYP2C9 (gene 1559) | CYP2E1 (gene 1571) | CYP4A11 (gene 1579) | [1] | [2] | [3] | [4] | CYP3A5 (gene 1577) | [5] | [6] | [7] | [8] | [9] | [10] | [11] | [12] | [13] | [14]

CC(=O)S[C@H](C(=O)N[C@H]1Cc2ccccc2[C@H]2CCC[C@@H](C(=O)O)N2C1=O)C(C)C
inactive: CYP2C9 (gene 1559) | CYP4A11 (gene 1579) | [1] | [2] | [3] | [4] | [15] | CYP3A5 (gene 1577) | [5] | [6] | [8] | [9] | [10] | [11] | [12] | [13] | [14]

CC(N)=O
inactive: CYP2C9 (gene 1559) | CYP2E1 (gene 1571) | CYP4A11 (gene 1579) | [1] | [2] | [3] | [4] | CYP3A5 (gene 1577) | [5] | [6] | [8] | [9] | [10] | [11] | [12] | [13]

O=C1NC(=O)C(c2ccccc2)(c2ccccc2)N1
inactive: CYP2C9 (gene 1559) | [16] | [2] | [3] | [4] | CYP3A5 (gene 1577) | [7] | [9] | [10] | [11] | [12] | [13]
active: CYP2E1 (gene 1571) 29.7 µM | CYP4A11 (gene 1579) 12.1 µM | [5] 17.9 µM | [6] 9.92 µM | [8] 9.92 µM
